The campaign covered roughly 5,500 compounds. About 2,000 (36%) were called active. Roughly 18% stayed inconclusive and do not appear here. This is one part of the list. Values without a mark were called inactive. Rule as the data show it: active = normalized growth mostly below about 0.91 (no sharp cut-off); inconclusive = no clear call, values can overlap the other calls; inactive = mostly above about 0.92.
Test: chemical genetic growth profiling, strain panel (AID 1159580);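 also: tested at 20 µM; growth read once vehicle control cultures reached saturation at 30 °C; 1 = growth at the plate median or of vehicle wells; lower values mean less growth of the strain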
Details: S. cerevisiae deletion strains, growth OD

With `CC(=O)Oc1c2c(c(CC=C(C)C)c3c1C(=O)C1=C[C@@H]4CC5C(C)(C)OC(C/C=C(\C)C(=O)O)(C4=O)[C@@]15O3)OC(C)(CCC=C(C)C)C=C2` (stereo partly specified) the normalized growth (locus YAL021C, strain ccr4, hits give low values) was 0.99, the normalized growth (locus YAL026C, strain drs2, hits give low values) was 0.986 and the normalized growth (locus YAL030W, strain snc1, hits give low values) was 0.977. The normalized growth (locus YBL061C, strain skt5, hits give low values) was 0.984, the normalized growth (locus YBR009C, strain hhf1, hits give low values) was 0.948 and the normalized growth (locus YBR023C, strain chs3, hits give low values) was 0.962. For the same molecule, the normalized growth (locus YBR171W, strain sec66, hits give low values) was 0.989, the normalized growth (locus YBR231C, strain swc5, hits give low values) was 0.953 and the normalized growth (locus YBR279W, strain paf1, hits give low values) was 0.975. For the same molecule, the normalized growth (locus YCL011C, strain gbp2, hits give low values) was 0.98, the normalized growth (locus YCL016C, strain dcc1, hits give low values) was 0.97 and the normalized growth (locus YCL069W, strain vba3, hits give low values) was 0.991. For the same molecule, the normalized growth (locus YCR088W, strain abp1, hits give low values) was 0.972, the normalized growth (locus YDL005C, strain med2, hits give low values) was 0.977 and the normalized growth (locus YDL040C, strain nat1, hits give low values) was 0.978. For the same molecule, the normalized growth (locus YDR001C, strain nth1, hits give low values) was 0.988, the normalized growth (locus YDR069C, strain doa4, hits give low values) was 0.933 and the normalized growth (locus YDR137W, strain rgp1, hits give low values) was 0.551 (active). The normalized growth (locus YDR159W, strain sac3, hits give low values) was 0.975, the normalized growth (locus YDR195W, strain ref2) was 1.11 and the normalized growth (locus YDR297W, strain sur2, hits give low values) was 0.969. The normalized growth (locus YDR334W, strain swr1, hits give low values) was 0.976, the normalized growth (locus YDR335W, strain msn5, hits give low values) was 0.994 and the normalized growth (locus YDR392W, strain spt3, hits give low values) was 0.695 (active). For the same molecule, the normalized growth (locus YEL003W, strain gim4, hits give low values) was 0.978, the normalized growth (locus YEL037C, strain rad23, hits give low values) was 0.99 and the normalized growth (locus YEL061C, strain CIN8 (second series), hits give low values) was 1. For the same molecule, the normalized growth (locus YER015W, strain faa2, hits give low values) was 0.989, the normalized growth (locus YER016W, strain bim1, hits give low values) was 0.971 and the normalized growth (locus YER111C, strain swi4, hits give low values) was 0.99. For the same molecule, the normalized growth (locus YER155C, strain BEM2 (second series), hits give low values) was 0.96, the normalized growth (locus YFR010W, strain ubp6, hits give low values) was 0.938 and the normalized growth (locus YGL167C, strain pmr1, hits give low values) was 0.982. It also gave a normalized growth (locus YGL173C, strain kem1, hits give low values) of 0.97, a normalized growth (locus YGL227W, strain vid30, hits give low values) of 1 and a normalized growth (locus YGL240W, strain doc1, hits give low values) of 0.983. It also gave a normalized growth (locus YGL253W, strain hxk2, hits give low values) of 0.989, a normalized growth (locus YHR013C, strain ard1, hits give low values) of 0.894 and a normalized growth (locus YHR027C, strain rpn1, hits give low values) of 0.984. The normalized growth (locus YHR142W, strain chs7, hits give low values) was 0.939, the normalized growth (locus YJL092W, strain hpr5, hits give low values) was 0.975 and the normalized growth (locus YJL095W, strain BCK1 (second series), hits give low values) was 0.944. The normalized growth (locus YJL115W, strain asf1, hits give low values) was 1.01, the normalized growth (locus YJL129C, strain trk1, hits give low values) was 0.76 (active) and the normalized growth (locus YJL154C, strain vps35, hits give low values) was 0.996. For the same molecule, the normalized growth (locus YJL164C, strain tpk1, hits give low values) was 0.951, the normalized growth (locus YJL166W, strain qcr8, hits give low values) was 0.984 and the normalized growth (locus YJL187C, strain SWE1, hits give low values) was 0.974. For the same molecule, the normalized growth (locus YKL160W, strain elf1, hits give low values) was 0.962, the normalized growth (locus YKR026C, strain gcn3, hits give low values) was 0.983 and the normalized growth (locus YKR091W, strain srl3, hits give low values) was 0.978. It also gave a normalized growth (locus YLL001W, strain dnm1, hits give low values) of 0.979, a normalized growth (locus YLL026W, hits give low values) of 1 and a normalized growth (locus YLL041C, strain sdh2, hits give low values) of 0.994. It also gave a normalized growth (locus YLR027C, strain aat2, hits give low values) of 0.977, a normalized growth (locus YLR221C, strain rsa3, hits give low values) of 0.969 and a normalized growth (locus YLR258W, strain gsy2, hits give low values) of 0.979. The normalized growth (locus YLR262C, strain YPT6 (second series), hits give low values) was 0.543 (active), the normalized growth (locus YLR320W, strain mms22, hits give low values) was 0.806 (active) and the normalized growth (locus YLR342W, strain FKS1, hits give low values) was 0.963. It also gave a normalized growth (locus YLR357W, strain rsc2, hits give low values) of 1.05, a normalized growth (locus YLR370C, strain arc18, hits give low values) of 0.946 and a normalized growth (locus YLR384C, strain iki3, hits give low values) of 0.981. For the same molecule, the normalized growth (locus YML120C, strain ndi1, hits give low values) was 0.996, the normalized growth (locus YMR058W, strain fet3, hits give low values) was 0.982 and the normalized growth (locus YMR125W, strain sto1, hits give low values) was 0.993. The normalized growth (locus YMR129W, hits give low values) was 0.975, the normalized growth (locus YMR205C, strain PFK2, hits give low values) was 0.812 (active) and the normalized growth (locus YMR231W, strain pep5, hits give low values) was 0.987. The normalized growth (locus YNL071W, strain lat1, hits give low values) was 0.797 (active), the normalized growth (locus YNL209W, strain ssb2, hits give low values) was 0.977 and the normalized growth (locus YNL248C, strain rpa49, hits give low values) was 0.983. For the same molecule, the normalized growth (locus YNL322C, strain KRE1 (second series), hits give low values) was 1.01, the normalized growth (locus YNR049C, strain mso1, hits give low values) was 0.984 and the normalized growth (locus YOR001W, strain rrp6, hits give low values) was 0.988. For the same molecule, the normalized growth (locus YOR070C, strain gyp1, hits give low values) was 0.971, the normalized growth (locus YOR080W, strain dia2, hits give low values) was 0.994 and the normalized growth (locus YOR083W, strain WHI5, hits give low values) was 0.953. The normalized growth (locus YOR106W, strain vam3, hits give low values) was 0.931, the normalized growth (locus YOR265W, strain rbl2, hits give low values) was 0.962 and the normalized growth (locus YOR270C, strain vph1, hits give low values) was 0.653 (active). For the same molecule, the normalized growth (locus YOR290C, strain snf2, hits give low values) was 0.96, the normalized growth (locus YPL051W, strain arl3, hits give low values) was 0.931 and the normalized growth (locus YPL078C, strain atp4, hits give low values) was 0.967. The normalized growth (locus YPL106C, strain sse1, hits give low values) was 1.02 and the normalized growth (locus YPL240C, strain hsp82, hits give low values) was 0.978.

— PubChem BioAssay AID1159580 (chemical genetic matrix, 2015)
